Source: PubChem BioAssay AID1903 (Southern Research Specialized Biocontainment Screening …, 2009)
Values joined by “and” are separate entries in the source; they are usually repeats but may differ in a detail not shown here. Equal entries are not always repeated. Among all 310,000 compounds or so, about 1,200 (0.39%) were called active. How the calls were made is not given here. The list is a sample of the results. Entries with a potency or affinity are not part of this list.

These compounds were tested against Large T antigen (Simian virus 40) (UniProt P03070) (assay: SV40 large T antigen inhibitors, biochemical (AID 1903)). Settings: SV40 large T antigen ATPase/helicase inhibition assay; at 20 µM; hits give high values.
Sequence of Large T antigen (Simian virus 40) (P03070 whole entry, looked up): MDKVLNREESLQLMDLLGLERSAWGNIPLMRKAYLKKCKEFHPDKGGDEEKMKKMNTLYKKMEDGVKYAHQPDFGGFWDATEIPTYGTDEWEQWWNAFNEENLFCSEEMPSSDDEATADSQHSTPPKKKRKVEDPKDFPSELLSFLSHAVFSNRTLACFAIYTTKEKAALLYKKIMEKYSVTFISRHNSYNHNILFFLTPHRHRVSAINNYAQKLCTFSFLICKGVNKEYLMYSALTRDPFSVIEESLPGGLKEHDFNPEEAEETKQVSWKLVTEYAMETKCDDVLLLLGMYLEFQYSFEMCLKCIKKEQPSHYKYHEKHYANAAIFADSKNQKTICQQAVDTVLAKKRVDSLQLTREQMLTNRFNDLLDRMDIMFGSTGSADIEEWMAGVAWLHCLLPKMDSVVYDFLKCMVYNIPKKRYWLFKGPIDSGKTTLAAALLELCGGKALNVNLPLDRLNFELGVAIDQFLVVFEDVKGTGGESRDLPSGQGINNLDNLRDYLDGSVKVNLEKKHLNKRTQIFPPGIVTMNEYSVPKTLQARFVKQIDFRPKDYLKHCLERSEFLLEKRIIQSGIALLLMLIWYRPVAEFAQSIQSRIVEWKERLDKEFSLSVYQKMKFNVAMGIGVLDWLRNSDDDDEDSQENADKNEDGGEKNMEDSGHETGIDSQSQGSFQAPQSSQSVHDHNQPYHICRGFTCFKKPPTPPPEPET

inhibition, inactive:
Cc1ccn2cc(-c3ccc(Br)cc3)nc2c1 8.41%
Fc1ccc(-c2cn3ccccc3n2)cc1 0.64%
CC(=O)Nc1cccc(-c2cn3ccc(C)cc3n2)c1 11.2%
Brc1ccc(-c2cn3ccccc3n2)cc1 9.2%
Cc1noc(C)c1C(=O)Nc1c(F)cc(F)cc1Br 0.97%
COc1cc(/C=C/C(=O)OCC(=O)NCc2ccco2)ccc1OC(F)F 8.29%
COc1ccc(CSc2nnc(-c3ccncc3)n2C)cc1F 3.25%
NS(=O)(=O)c1cccc2cccnc12 10.6% and 4.71%
CNS(=O)(=O)c1cccc2cccnc12 -1.68%
O=S(=O)(Nc1ccc(Br)cc1)c1cccc2cccnc12 11.5%
O=S(=O)(Nc1ccc(Cl)cc1)c1cccc2cccnc12 7.28%
COc1cccc2c1O/C(=N\O)C(C(=O)Nc1ccc(C)cc1)C2 (centres undefined) 8.2%
S=C(c1ccc(Br)cc1)N1CCCC1 6.77%
COc1cc(/C=N/NC(=O)c2ccc3c(c2)OCCO3)c(Br)c(Br)c1O 29.5%
COc1cc(/C=N/NC(=O)c2ccc3c(c2)OCO3)ccc1O -30%
CCn1c(C)nc2cc(C(=O)N/N=C/c3ccc(OC)cc3)ccc21 29.8%
COc1cc(/C=N/NC(=O)c2ccoc2C)ccc1O 18%
COc1ccc(/C=N/NC(=O)c2ccoc2C)cc1OC 6.94%
COc1cccc(/C=N/NC(=O)c2ccoc2C)c1O 9.61%
CCOc1ccc(/C=N/NC(=O)c2ccoc2C)cc1OC -2.86%
CCn1c(C)nc2cc(C(=O)N/N=C/c3cccc(OC)c3O)ccc21 6.05%
CCCCN(C)CCN1C(=O)C2C(C(=O)Nc3ccc(OC)cc3)C3C=CC2(O3)C1C(=O)NC1CCCCC1 (centres undefined) 1.82%
Cc1cccc(NC(=O)CSc2ccc3nnc(-c4cccnc4)n3n2)c1 6.51%
COC(=O)c1ccc(S(=O)(=O)NNC(=O)COc2ccc(C)cc2)cc1 6.42%
Cc1c(Nc2cc(N3CCCCCC3)c3nonc3c2[N+](=O)[O-])c(=O)n(-c2ccccc2)n1C 3.53%
CC1=C(C(=O)Nc2ccccc2)C(c2ccc(O)cc2)N2C(=O)CSC2=N1 (centres undefined) 3.32%
Cc1nn(-c2ccccc2)c(C)c1C(=O)OCC(=O)N1CC(=O)Nc2ccccc21 10.3%
Cc1ccc2c(C)c(C(=O)N(Cc3ccc(F)cc3)C3CCS(=O)(=O)C3)oc2c1 (centres undefined) 7.21%
O=C1CCCN1CCCNc1ncccc1[N+](=O)[O-] 1.65%
CCC(C)(O)c1[nH]c2ccc(C(=O)OC)cc2c1C (centres undefined) 2.01%
CCCCC(CC)C1OCC(C[N+]2(C)CCOCC2)O1 (centres undefined) 19.1%
COc1ccc(/C=N/NC(=O)c2cccnc2)cc1O 23.7%
Cc1occc1C(=O)N/N=C/c1ccc(N(C)C)cc1 21.7%
COc1ccc(/C=N/NC(=O)c2ccc(C)nc2)cc1O 33.4%
Cc1occc1C(=O)N/N=C/C=C/c1ccccc1 24.7%
CCN(CC)CC(=O)c1c(N)n(Cc2ccccc2)c(=O)n(C)c1=O 6.97%
Cc1ccc(OCCNCC(O)COc2ccccc2)cc1 (centres undefined) 6.77%
CC(=O)/C=C(\C)Nc1ccccc1O 21.1%
CC(=O)Nc1cc(-c2ccccc2)ccc1O 26.7%
CC(=O)c1ccc(N2C(=NC(=O)C3CCCCC3)SC3CS(=O)(=O)CC32)cc1 (centres undefined) 14.9%
Cc1cc(C(=O)CN2C(=O)NC(Cc3c[nH]c4ccccc34)C2=O)c(C)n1C (centres undefined) -1.66%
CC(C)=N/N=c1\scc(C)n1Cc1ccco1 9.97%
Cc1cs/c(=N\N=C\c2ccccc2)n1Cc1ccco1 2.6%
O=C(O)c1ccccc1O 13.6%
Nc1ccc(N)c(C(=O)O)c1 12.3%
Nc1ccc(C(=O)O)c(O)c1 2.41% and 26.8% and 24.4%
O=C(O)c1cccc(O)c1O 13%
O=C(OCc1nnc(-c2ccccc2)o1)C1CC(=O)N(c2ccccc2)C1 (centres undefined) 4.63%
COc1ccc(CCNCC(=O)Nc2ccccc2C(F)(F)F)cc1 4.81%
CCCCc1nnc(NC(=O)C2CCN(c3ncnc4sc(C)c(C)c34)CC2)s1 6.43%
Cc1ccc(-n2nc3c(=O)n(CC(=O)NCc4ccccc4Cl)nc(C)c3c2C)cc1 10.3%
CCOC(=O)C1=C(O)/C(=C\c2cc(C)n(-c3ccccc3F)c2C)N=C1C 5.39%
O=C(NCc1cccs1)C1CCCN1C(=O)Nc1ccc(F)cc1 (centres undefined) 12.8%
O=C(c1ccc(S(=O)(=O)Nc2ccccc2)cc1)N1CCCC(C(F)(F)F)C1 (centres undefined) 11.1%
CCNC(=O)O/N=C(\C)c1sc(-c2ccc(Cl)cc2)nc1C 1.49%
COc1cc(/C=C2/C(=O)CNC2=O)ccc1O 37.6%
COc1cc(/C=C2/SC(=S)N(c3c(C)n(C)n(-c4ccccc4)c3=O)C2=O)ccc1O 27%
CN=C1S/C(=C\c2ccc(OCC(=O)OC)c(OC)c2)C(=O)N1C 3.67%
CCOc1cc(/C=C2/NC(=O)N(CC(=O)OC)C2=O)ccc1OC 31.1%
CN=C1S/C(=C\c2ccc(O)c(Br)c2)C(=O)N1C 28.8%
CCOc1cc(/C=C2/NC(=O)N(CC(=O)Nc3cccc(C)c3)C2=O)ccc1O 12.6%
COc1cc(/C=C2\CCC/C(=C\c3ccc(O)c(OC)c3)C2=O)ccc1O 9.57%
CCOc1cccc(/C=C2\NC(=S)N(c3ccccc3)C2=O)c1O 18.7%
O=C(O)C1CC(=O)N(Cc2ccc(F)cc2)C1 (centres undefined) 0.55%
